About 83,000 compounds went through this panel and 20% of them were active in at least one assay; those are over-represented in the sample as a whole.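 Activity criterion: percent growth below 10, measured after cells in 96-well plates were exposed to a single compound concentration for 48 hours.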 Unmarked numbers belong to inactive results. Activity calls are given as the source filed them.

Among the test systems are EKVX NSCLC; SN12C renal; UO-31 renal; TK-10 renal; ACHN renal; CAKI-1 renal; CCRF-CEM leukemia; MOLT-4 leukemia; A498 renal.
Common to all, as to assay: NCI-60 one-dose screen, 48 h (100 = growth as untreated, 0 = no growth, -100 = all killed)
Common to all, as to settings: 10 µM unless noted

In the case of `COc1cc(OC)c(S(N)(=O)=O)cc1C(=O)/C=C/c1ccc(C)cc1`, the growth in the assay with EKVX NSCLC was 45.6%; in the assay with SN12C renal, 11.4%; with UO-31 renal, 34.7%; with TK-10 renal, 25.5%; with ACHN renal, 29.7%; in the assay with CAKI-1 renal it was 21.9%. In addition, the growth in the assay on CCRF-CEM leukemia was 16.7%; in the assay with MOLT-4 leukemia it was 21.1%.

With `COc1cc2nc(Cl)nc(Nc3cccc(C4=Nc5c(N)nc(N)nc5NC(c5ccc6c(c5)OCO6)C4)c3)c2cc1OC` (centres undefined), the growth in the assay on EKVX NSCLC was 86.1%; in the assay with SN12C renal, 78.6%; in the assay with UO-31 renal, 86%; with TK-10 renal, 113%; in the assay on ACHN renal, 94%; with CAKI-1 renal, 82.8%. In addition, the growth with A498 renal is 105%; with CCRF-CEM leukemia, 26.8%; in the assay with MOLT-4 leukemia it was 27%.

Consider `Cc1ccc(C(=O)NN2C(=O)/C(=C/C=C/c3ccco3)SC2=S)cc1`, for which the growth was 95.4% in the assay with EKVX NSCLC; 94.7% in the assay on SN12C renal; 88.6% in the assay on UO-31 renal; 118% in the assay with TK-10 renal; 107% in the assay on ACHN renal; 91.4% in the assay with CAKI-1 renal. Also, the figures for the growth with CCRF-CEM leukemia and with MOLT-4 leukemia were 103% and 40.7%, respectively.

As to `CCOC(=O)c1c(Nc2ccccc2)nn2c(-c3ccc(OC)cc3)ccnc12`, the growth is 99.6% in the assay on EKVX NSCLC; 93.5% in the assay on SN12C renal; 85.7% with UO-31 renal; 100% with TK-10 renal; 83.8% in the assay with ACHN renal; 78% with CAKI-1 renal. Further, the growth in the assay with CCRF-CEM leukemia is 74.1%; with MOLT-4 leukemia it was 82.5%.

Take `COc1ccc(Cn2cc3c(c2-c2cc(OC)c(OC)c(OC)c2)CCc2c(CN4CCCC4)noc2-3)cc1`: the growth was 38.1% in the assay with EKVX NSCLC; 36.6% in the assay on SN12C renal; 35.9% in the assay on UO-31 renal; 69.6% with TK-10 renal; 45.7% with ACHN renal; 35.9% in the assay on CAKI-1 renal. The growth is -1.61% (active) with A498 renal and 18.3% in the assay on MOLT-4 leukemia.

On to `CC(C)(C)n1nnnc1C(Nc1cccc2c1OCO2)c1cc2cccc3ccc4cccc1c4c32` (centres undefined), for which the growth was 73.7% with EKVX NSCLC; 90.5% in the assay on SN12C renal; 67.8% in the assay on UO-31 renal; 116% in the assay on TK-10 renal; 85.6% in the assay on ACHN renal; 64.5% in the assay with CAKI-1 renal. The growth in the assay on CCRF-CEM leukemia was -12.9% (active); in the assay on MOLT-4 leukemia, 67.1%.

On to `COc1cccc(N2CCN(c3ncnc4c3[nH]c3ccc(F)cc34)C[C@H]2C)c1`, for which the growth with EKVX NSCLC was 50.9%; in the assay with SN12C renal, 71.5%; with UO-31 renal, 31.6%; in the assay with TK-10 renal it was 95%; with ACHN renal it was 63.2%; in the assay with CAKI-1 renal, 42.9%. Further, the growth was 37% in the assay with A498 renal, 33.3% with CCRF-CEM leukemia and 6.42% (active) in the assay with MOLT-4 leukemia.

Consider `O=C(CCn1cc[n+](CC(=O)c2ccc(-c3ccccc3)cc2)c1)Nc1cccc2cccnc12`, for which the growth in the assay with EKVX NSCLC was 81.9%; in the assay with SN12C renal it was 77.4%; with UO-31 renal, 88.1%; in the assay on TK-10 renal it was 117%; with ACHN renal, 104%; with CAKI-1 renal, 104%. For the same molecule, the values for the growth in the assay on A498 renal, in the assay on CCRF-CEM leukemia and with MOLT-4 leukemia were 98.8%, 78.4% and 84.3%, respectively.

`COc1ccc(-n2c(SCc3n[nH]c(=S)o3)nc3ccc(Cl)cc3c2=O)cc1`: the growth was 98.7% with EKVX NSCLC; 92% with SN12C renal; 93.7% with UO-31 renal; 105% in the assay on TK-10 renal; 97% with ACHN renal; 85.5% with CAKI-1 renal. Moreover, the growth was 98.7% in the assay with CCRF-CEM leukemia and 111% with MOLT-4 leukemia.

Regarding `Cc1ccc2sc3c(c2c1)OC(N)=C(C#N)C3c1ccc(Cl)cc1` (centres undefined), the growth in the assay on EKVX NSCLC is 70.9%; with SN12C renal it was 93.3%; with UO-31 renal it was 75.9%; in the assay with TK-10 renal, 97.3%; in the assay with ACHN renal, 87.4%; with CAKI-1 renal, 60.4%. Moreover, the growth with CCRF-CEM leukemia is 75.7%.

Regarding `CS(=O)(=O)Nc1cc(-c2ccc3ncc(C#N)c(NCc4ccccc4F)c3c2)cnc1Cl`, the growth with EKVX NSCLC is 0.584% (active); with SN12C renal, 16.8%; with UO-31 renal, 4.65% (active); with TK-10 renal, -11.1% (active); in the assay on ACHN renal it was 10.9%; with CAKI-1 renal it was -8.09% (active). The results for the growth in the assay with A498 renal, with CCRF-CEM leukemia and in the assay with MOLT-4 leukemia were -42.9% (active), 13.3% and -15.8% (active), respectively.

For the molecule `O=C1[C@H]2Cc3c([nH]c4ccccc34)[C@@H](c3ccc(Br)cc3)N2C(=O)CN1C1CCN(CC2CCCCC2)CC1`, the growth in the assay with EKVX NSCLC was -79.2% (active); in the assay on SN12C renal, -96.9% (active); in the assay on UO-31 renal, 12.3%; in the assay on TK-10 renal, -85.2% (active); with ACHN renal, -95.1% (active); with CAKI-1 renal, -32.9% (active). Moreover, the growth with A498 renal is -15.4% (active); with MOLT-4 leukemia, -43.5% (active).

As for `Cc1nn(-c2ccccc2)c2ncnc(N/N=C/c3cccc(O)c3)c12`, the growth with EKVX NSCLC was 81.6%; with SN12C renal, 44.4%; with UO-31 renal it was 40.7%; with TK-10 renal, 56.4%; in the assay with ACHN renal it was 50.6%; in the assay on CAKI-1 renal it was 48.7%. The growth was 48.2% in the assay with A498 renal, 27% in the assay with CCRF-CEM leukemia and 22% with MOLT-4 leukemia.

For `CCOC(=O)c1c(Nc2ccccc2)nn2c(-c3ccccc3)ccnc12`, the growth with EKVX NSCLC is 95.4%; in the assay with SN12C renal it was 90.5%; in the assay on UO-31 renal, 85.5%; in the assay with TK-10 renal, 111%; in the assay on ACHN renal, 90.7%; in the assay on CAKI-1 renal, 88.7%. Besides, the growth in the assay with CCRF-CEM leukemia is 9.59% (active); in the assay with MOLT-4 leukemia it was 87.1%.

With `CNC(=O)c1cc(Oc2ccc3nc(NC(=O)c4cc(N5CCOCC5)cc(C(F)(F)F)c4)sc3c2)ccn1`, the growth with EKVX NSCLC was 70.7%; in the assay with SN12C renal, 83.1%; in the assay with UO-31 renal, 87.8%; in the assay on TK-10 renal, 92.3%; in the assay on ACHN renal it was 87.9%; in the assay with CAKI-1 renal it was 82.2%. The growth in the assay on CCRF-CEM leukemia is 67.3%; in the assay with MOLT-4 leukemia it was 65.5%.

For the origin of these results see PubChem BioAssay (NCI).
